About 79,000 compounds went through this panel and 15% of them were active in at least one assay; those are over-represented in the sample as a whole. No stated cut-off is given here; in the data, active means growth inhibition above about 70%; inactive means the rest.
Tests used:
[1] = NCI Yeast Anticancer Drug Screen. Data for the rad50 strain (AID 155);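 further: 0% = growth of vehicle-only cultures of the same strain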; conditions: S. cerevisiae rad50 strain growth inhibition; at 50.0 µM; hits give high values
How it was run: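 Cells are treated with compound, grown, and their growth is then scored against vehicle-only cultures of the same repair-deficient yeast strain.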

[2] = NCI Yeast Anticancer Drug Screen. Data for the mec2-1 strain (AID 157); conditions: S. cerevisiae mec2-1 strain, at 50.0 µM, hits give high values
How it was run: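 Yeast mec2-1 mutant treated with compound. Readout: growth inhibition vs vehicle controls.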

[3] = NCI Yeast Anticancer Drug Screen. Data for the sgs1 mgt1 strain (AID 161);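 further: 0% = growth of cultures given vehicle only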; conditions: S. cerevisiae sgs1 mgt1 strain, at 50.0 µM, hits give high values
How it was run: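 Inhibition of yeast growth, normalised to vehicle-treated controls, is reported for a strain bearing genetic alterations in DNA damage repair.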

[4] = NCI Yeast Anticancer Drug Screen. Data for the cln2 rad14 strain (AID 165);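 further: 0% = growth equal to vehicle treated cultures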; conditions: S. cerevisiae cln2 rad14 strain, at 50.0 µM, hits give high values
How it was run: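 cln2 rad14 yeast strain; compound exposure; growth inhibition read vs vehicle controls.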

[5] = NCI Yeast Anticancer Drug Screen. Data for the bub3 strain (AID 167); conditions: S. cerevisiae bub3 mutant strain, at 50.0 µM, hits give high values
How it was run: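 Part of a panel of yeast mutants defective in DNA damage repair or cell cycle regulation. Each strain is grown with compound, and inhibition is calculated relative to solvent-treated cultures.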

[6] = NCI Yeast Anticancer Drug Screen. Data for the mlh1 rad18 strain (AID 175); conditions: S. cerevisiae mlh1 rad18 strain growth inhibition; at 50.0 µM; hits give high values
How it was run: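 Yeast w/ defined DNA-repair lesions; compound exposure; growth vs vehicle controls → % inhibition.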

Measured: growth inhibition

COC(=O)c1ncn(Cc2ccccc2)c1O (tested in a mixture with another compound)
inactive: [1] 8.7% | [2] -2.2% | [3] 8.55% | [4] 16.3% | [5] 8.15% | [6] 36%

CO/C(=N\N=C\c1cccc(Cl)c1)c1ccncc1
inactive: [1] 6.35% | [2] -9.6% | [3] -13.8% | [4] -24.4% | [5] -18.1% | [6] -11.1%

COc1cc(C)c2c([N+](=O)[O-])cc([N+](=O)[O-])c(OC)c2n1
inactive: [1] 12% | [2] 17.9% | [3] 4% | [4] 3.85% | [5] -10.2% | [6] 7.05%

O=C/C(Cl)=C\Nc1ccc(C(=O)O)cc1
inactive: [1] -0.25% | [2] 2.15% | [3] -0.2% | [4] -23.1% | [5] -0.4% | [6] -10.7%

O=C1CSc2nc3c(Cl)cc(Cl)cc3c(=O)n21
inactive: [1] 15.7% | [2] 24.6% | [3] 54.1% | [4] 8.2% | [5] 30.2% | [6] 46.1%

CCCC(C(C)=O)C(C)=O
inactive: [1] -7.8% | [2] -0.65% | [3] -4.85% | [4] 0.3% | [5] 6% | [6] -4.25%

O=c1[nH]c(=O)n(C2CC3OCC3O2)cc1F (stereo not given)
inactive: [1] -14.2% | [2] 35.7% | [3] -9.05% | [4] 20.1% | [5] -13.5% | [6] 11.2%

O=c1[nH]c(=S)c2[nH]c(=O)n(-c3ccccc3)c2[nH]1
inactive: [1] -15.3% | [2] -7.5% | [3] -59.1% | [4] -26.7% | [5] -9.9% | [6] -14.7%

CCOC(=O)NC(Nc1ccc(S(=O)(=O)Nc2ncccn2)cc1)(C(=O)OCC)C(F)(F)F (stereo not given)
inactive: [1] -0.55% | [2] -19.4% | [3] 10.9% | [4] 32.1% | [5] 16.9% | [6] 2.2%

CN(C)C1C(=O)C(C(=O)NCN2CCCC2)=C(O)C2(O)C(=O)C3=C(O)c4c(O)cccc4C(C)(O)C3CC12 (stereo not given)
inactive: [1] 2.75% | [2] -4.7% | [3] -10.2% | [4] -27.9% | [5] -26.9% | [6] 21.4%

c1cncc(CSc2ncnc3nc[nH]c23)c1
inactive: [1] 11.8% | [2] -24.4% | [3] -20.1% | [4] -21.7% | [5] -48.4% | [6] -10.5%

O=C1C=C(c2ccccc2)CC1
inactive: [1] -17.8% | [2] 2.55% | [3] -6.05% | [4] 8.4% | [5] 13.1% | [6] 0.95%

Cc1cc(=O)c2ccccc2o1
inactive: [1] -5.15% | [2] -7.75% | [3] -1.3% | [4] -0.1% | [5] -18.9% | [6] -13.7%

CC(=O)C(C)C(=O)N1C(=O)N(C)C2(C)N(C)C(=O)NC12C (stereo not given)
inactive: [1] 2.05% | [2] -45.3% | [3] -24.3% | [4] 8.4% | [5] -5.8% | [6] 7.3%

NC1=C(O)C(=O)C(c2ccccc2O)O1 (stereo not given)
inactive: [1] -34.6% | [2] -32.6% | [3] -19.1% | [4] -21.6% | [5] -18.6% | [6] -10.9%

CCOC(=O)c1cc(=O)[nH]c2ccc(OC)cc12
inactive: [1] 17.2% | [2] 22.2% | [3] 2.25% | [4] 35.6% | [5] 11.6% | [6] 7.05%

C[n+]1c(-c2ccc(/C=N/NC(=O)c3cc(O)c(C(=O)N/N=C/c4ccc(-c5cn6ccccc6[n+]5C)cc4)cc3O)cc2)cn2ccccc21
inactive: [1] -31% | [2] -13.5% | [3] -15.7% | [4] -39.5% | [5] -31.9% | [6] -10.5%

CCOC(=O)/C(O)=C(\C#N)c1cc(C)ccc1C
inactive: [1] -7.5% | [2] -14.6% | [3] -2.7% | [4] 0.45% | [5] -0.45% | [6] 10.8%

CC(=O)c1c(N)n(C)c(=O)n(C)c1=O
inactive: [1] 36% | [2] 2.9% | [3] 3.55% | [4] -47.1% | [5] -14.6% | [6] 17.4%

COc1ccc(C(C#N)C(=O)C(=O)Nc2ccc(Cl)cc2C)cc1OC (stereo not given)
inactive: [1] -19.9% | [2] 17.9% | [3] 24.6% | [4] -14.2% | [5] 2.65% | [6] 16.9%

COC(=O)C1C2CC3c4[nH]c5cc(OC)ccc5c4CCN3CC2CC(OC(=O)CCc2cc(OC)c(OC)c(OC)c2)C1OC (stereo not given)
inactive: [1] -3.35% | [2] -0.2% | [3] 4.25% | [4] 13.4% | [5] 14.7% | [6] 9.85%

CC(=O)Oc1ccc(C2COc3cc(OC(C)=O)c(OC(C)=O)cc3C2)cc1 (stereo not given)
inactive: [1] 21.2% | [2] 31.6% | [3] 43% | [4] 9.4% | [5] 49.6% | [6] 37.5%

O=C(C[n+]1ccccc1Br)c1ccc(I)cc1
inactive: [1] -32.9% | [2] 2% | [3] 10.3% | [4] -6.95% | [5] 17.1% | [6] 29.9%

C=CCOC(=O)Oc1ccc(Cl)cc1Cl
inactive: [1] 9.75% | [2] 0.3% | [3] 3.3% | [4] -10.3% | [5] 21.4% | [6] 18.5%

CC(C)(Oc1ccc(C(=O)c2ccc(Cl)cc2)cc1Cl)C(=O)N1CCN(CCO)CC1
inactive: [1] -18.9% | [2] -8.65% | [3] 15.9% | [4] 12.3% | [5] 11.3% | [6] 12.9%

CC(C)(C)C1CCC(C2CC(C(C)(C)C)CCC2=O)CC1 (stereo not given)
inactive: [1] 2.75% | [2] -8% | [3] 1.65% | [4] 5.15% | [5] 5.7% | [6] 27.8%

CC(=O)c1c(O)c(Nc2ccccc2)cc2nc3ccccc3nc12
inactive: [1] -4.45% | [2] 3.95% | [3] -0.4% | [4] -10.3% | [5] -8.75% | [6] -23.3%

CC(C)(C)NC(=O)CCC(=O)O
inactive: [1] -8.65% | [2] -19.4% | [3] -16% | [4] -18.2% | [5] -2.3% | [6] -7.3%

CCC(=O)Nc1ccccc1-c1ccccc1
inactive: [1] 25.6% | [2] 19% | [3] 16.9% | [4] 7.6% | [5] -1.8% | [6] 2.5%

CCCCCCCCCCCCCCCCCC(C)O (stereo not given)
inactive: [1] -8.7% | [2] -13.2% | [3] -1.05% | [4] 1.85% | [5] -10.4% | [6] -10.8%

O=c1cc(Nc2ccccc2Cl)[nH]c(=O)[nH]1
inactive: [1] 9.8% | [2] 2.2% | [3] -5.15% | [4] -41.8% | [5] -27.4% | [6] -13.2%

CCOC(Cn1ccccc1=N)OCC
inactive: [1] 12.8% | [2] -11.7% | [3] -12.6% | [4] -40% | [5] -7.3% | [6] 4.15%

[Cl][Pt+2][Cl].[NH-]c1ccccc1F.[NH-]c1ccccc1F
inactive: [1] 11.2% | [2] 32.9% | [3] -14.8% | [4] 15.8% | [5] -26.9% | [6] 34.4%

O=c1sc2ncccc2n1-c1ccc([N+](=O)[O-])cn1
inactive: [1] -3.4% | [2] 10.4% | [3] 3.15% | [4] -18.4% | [5] 11.9% | [6] -6.55%

O=S1(=O)OC(c2ccc(O)cc2)(c2ccc(O)cc2)c2ccccc21
inactive: [1] 31.6% | [2] -25.9% | [3] 3.1% | [4] 9% | [5] -11.9% | [6] 18.6%

CCC(CO)c1ccccc1 (stereo not given)
inactive: [1] -3.6% | [2] -17.7% | [3] -3.1% | [4] -25.4% | [5] -3.1% | [6] -12.1%

O=C(Nc1cccc2ccccc12)OC1CCCC1
inactive: [1] 1.2% | [2] -12.4% | [3] -14.4% | [4] -53.7% | [5] 6.35% | [6] -28.6%

CS(=O)CCN=Cc1ccc(N=Nc2ccc(O)cc2)cc1 (stereo not given)
inactive: [1] 5.8% | [2] 1.65% | [3] -0.85% | [4] -33.4% | [5] 13.5% | [6] 2.65%

O=C(CCCc1ccc([N+](=O)[O-])cc1)c1ccccc1
inactive: [1] -5.85% | [2] -5.55% | [3] 1.2% | [4] -28.4% | [5] 3.5% | [6] -4.65%

C[C@H](N)C(=O)/C=C/c1ccccc1
inactive: [1] -18.8% | [2] -30.6% | [3] -6.05% | [4] 14.9% | [5] 8.8% | [6] -8.5%

From PubChem BioAssay (NCI)
